Most compounds without a hit are left out; they make up all but 2.3% or so of the library.
CHO-K1 Ca antag – counter-screen for M1 antagonists: effect in parental CHO-K1 cells. actives 0.6% (n = 360,000). ATP-induced calcium, Fluo-8 fluorescence. inhibition, % at 3 µM. AID 602250;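 active means inhibition above a per-plate cutoff, the plate's mean sample inhibition plus 3 SD, cut at about 24% in these data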;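 further: 0% = DMSO plus EC80 ATP and 100% = DMSO alone without ATP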
M1 PAM parental – nonselective activator or artifact in parental CHO-K1 calcium assay; activation, % at 3 µM; actives 0.02% (n = 360,000); AID 602247; ATP EC20, Fluo-8 calcium fluorescence; 0% at ATP EC20, 100% at ATP max;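 active means activation above the run cutoff, the mean activation of all test compounds plus 3 SD, cut at about 40% in these data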;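 further: peak over basal fluorescence ratio in a 140 s read after ATP addition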
M1 ag – human M1 muscarinic receptor agonism; activation, % at 3 µM; CHO-K1 hM1, Fluo-8 calcium fluorescence, agonist mode; 0% DMSO, 100% acetylcholine EC100; P11229; actives 0.33% (n = 360,000);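 active means activation above the run's mean compound activation plus 3 SD, cut at about 16% in these data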;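 further: peak over basal fluorescence ratio within a 140 s kinetic read after compound addition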
Target sequence (P11229 whole entry, looked up): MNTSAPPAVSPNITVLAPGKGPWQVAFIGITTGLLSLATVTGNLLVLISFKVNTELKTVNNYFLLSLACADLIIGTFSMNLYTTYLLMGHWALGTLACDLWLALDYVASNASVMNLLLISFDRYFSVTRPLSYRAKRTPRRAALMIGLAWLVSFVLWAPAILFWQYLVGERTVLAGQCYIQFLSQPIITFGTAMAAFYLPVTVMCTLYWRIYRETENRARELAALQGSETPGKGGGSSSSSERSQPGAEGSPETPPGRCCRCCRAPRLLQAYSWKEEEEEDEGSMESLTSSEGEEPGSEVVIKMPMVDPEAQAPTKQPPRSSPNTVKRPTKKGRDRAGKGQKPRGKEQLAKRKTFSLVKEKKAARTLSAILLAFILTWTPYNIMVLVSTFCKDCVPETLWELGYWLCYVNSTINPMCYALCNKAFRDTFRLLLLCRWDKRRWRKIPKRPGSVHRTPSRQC
CHRM1 PAM – positive allosteric modulators of human M1 muscarinic receptor. P11229. CHO-K1 hM1, Fluo-8 calcium fluorescence, ACh EC20; 0% = ACh EC20, 100% = maximal ACh. activation, % at 3 µM. actives 0.088% (n = 360,000); in the data active means activation above about 19%, passing the limit was not always enough
CHO-K1 Ca ag – counter-screen for M1 agonists: effect in parental CHO-K1 cells. Fluo-8 calcium fluorescence; scaled to maximal ATP response, vehicle zero. activation, % at 3 µM. actives 0.48% (n = 360,000); in the data active means activation above about 15%;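 further: untransfected CHO-K1 host cells lacking M1 receptor as counterscreen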
CHRM1 antagonist – human CHRM1 antagonism | P11229 | CHO-K1 hM1, Fluo-8 calcium fluorescence, ACh EC80 antagonist | inhibition, % at 3 µM | actives 1.3% (n = 360,000);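 active means percent inhibition above its own plate's cutoff, namely the mean of that plate's compound wells plus 3 SD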;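 further: peak over basal fluorescence ratio during 140 s after agonist addition; 0% = ACh EC80 plus DMSO and 100% = DMSO alone without agonist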
* = called active by the depositor; . = no result given.

SMILES | CHO-K1 Ca antag | M1 PAM parental | M1 ag | CHRM1 PAM | CHO-K1 Ca ag | CHRM1 antagonist
CCOc1cc(C(=O)N(CC)CC(=O)Nc2c(F)cccc2F)ccc1OCC(=O)N1CCCCC1 | -6.0 | -4.0 | -0.6 | 3.5 | 0.4 | -8.4
COc1ccc(N2C(=O)[C@@H]3[C@H](C2=O)[C@H]2c4ccccc4C=CN2[C@@H]3C(=O)Nc2ccccc2)cc1 | -0.6 | 11.3 | 50.4* | -7.7 | 0.6 | 10.0
O=C(Nc1ccccc1C(=O)Nc1ccccn1)c1cc(F)c(F)cc1Cl | -5.3 | 12.9 | -3.4 | 18.6 | 0.8 | -19.6
CCCCNc1nc(NCc2ccccc2)nc2ccccc12 | 53.6* | -17.3 | . | . | 49.3* | .
CS(=O)(=O)c1ccc(Cl)c(NC(=O)CN2CCN(C(=O)c3cccs3)CC2)c1 | -4.1 | 1.9 | -2.4 | 1.4 | 0.8 | -9.5
Cc1ccc(Cl)c2c1=NC(=O)C=2c1[nH]c(=S)[nH]c1O | 4.7 | 12.4 | 1.2 | -0.3 | 17.1* | 7.8
Cc1ccc(CS(=O)Cc2ccc(C(=O)NCc3ccccc3Cl)o2)cc1 (configuration not stated) | -1.8 | -14.4 | -4.5 | -12.8 | 0.2 | 39.4*
CC(C)Oc1ccc(C(CCNCc2ccc(O)cc2)c2ccccc2)cc1 (configuration not stated) | 14.7 | 2.4 | -4.3 | -10.0 | 20.8* | 10.6
Cc1cc(C(=O)N/N=C2\CC(=O)CC(C)(C)C2)c2ccccc2n1 | 25.9* | -7.7 | -7.3 | 1.1 | -0.1 | 5.0
Cc1ccc2[nH]c(C(=O)N3CCOCC3)cc2c1 | 25.1* | -11.9 | -2.4 | 15.9 | -0.5 | -19.2
Cc1ccc(S(=O)(=O)N2CCOCC2)cc1C(=O)N1c2ccccc2Sc2ccccc21 | -17.0 | 27.7 | -5.0 | 0.4 | 0.6 | -16.1
CCOC(=O)c1ccc(Nc2ncnc3nc[nH]c23)cc1 | -9.5 | 16.5 | -1.2 | -0.8 | 3.2 | 3.6
c1ccc(Cn2c(-c3ccccc3)c[n+]3c2SCCC3)cc1 | -9.6 | 20.3 | -9.0 | -25.1 | 1.0 | 98.1*
O=[N+]([O-])c1cccc(CN2CCCCCC2)c1 | -4.3 | 6.4 | -9.3 | 8.4 | 0.0 | -8.8
O=C(O)C1CC=C(Cl)CC1C(=O)NC1CCCCC1 (configuration not stated) | 10.5 | -19.2 | 2.5 | 2.5 | 0.2 | -1.7
Cc1cc(C)cc(NC(=O)N2CCN(C/C=C/c3ccccc3)CC2)c1 | -11.5 | 17.9 | -9.1 | -3.1 | -0.1 | 2.5
O=C1c2[nH]nc(-c3ccccc3O)c2C(c2cccc(Cl)c2)N1Cc1ccco1 (configuration not stated) | 23.8* | -8.9 | -2.5 | 8.9 | 0.1 | 3.9
Cc1ccc(C(=O)C2C(=O)C3CCC2C3)cc1 (configuration not stated) | 1.0 | -9.4 | -2.5 | -6.6 | -0.2 | 2.0
O=C(C/C=N\OCc1ccc([N+](=O)[O-])cc1)Nc1ccc(F)cc1F | 4.0 | 11.8 | -7.8 | 8.0 | 29.4* | -14.6
Cc1ccc(S(=O)(=O)N2[C@@H](c3ccc(C(C)(C)C)cc3)C(C(=O)O)=CC[C@H]2c2cccs2)cc1 | 33.6* | -11.9 | -2.2 | 9.7 | -0.3 | -13.2
O=c1[nH]c2c(oc3ccccc32)c(=O)n1Cc1ccccc1 | 1.3 | -0.4 | 1.0 | 4.2 | 0.0 | -10.7
O=C(O)CN(c1ccc(F)cc1)S(=O)(=O)c1ccc2c(c1)OCCO2 | -5.3 | 5.1 | -3.1 | 13.3 | -0.1 | -18.3
O=S(=O)(c1ccc2ccccc2c1)N1CCN(C(=S)Nc2ccccc2F)CC1 | -9.2 | 11.6 | -2.8 | 2.6 | 0.7 | -2.5
CN(Cc1ccccc1)C(=S)Nc1ccc(OC(F)F)cc1 | 8.0 | 8.4 | -10.7 | -2.2 | 0.4 | -2.5
O=C(C[n+]1cccc(Br)c1)c1ccc(-c2ccccc2)cc1 | 0.0 | 13.3 | -11.1 | -27.4 | 2.9 | 38.4*
SMILES | CHO-K1 Ca antag | M1 PAM parental | M1 ag | CHRM1 PAM | CHO-K1 Ca ag | CHRM1 antagonist
CCn1c(SCC(=O)NCc2ccccc2)nc2c(c1=O)SC(C)C2 (configuration not stated) | 32.4* | -9.3 | -0.4 | 8.9 | -0.2 | -1.9
CC1CCN(CCOCCSc2ccc(Cl)cc2)CC1 | 26.9* | -8.2 | -12.2 | -26.2 | -0.3 | 28.2
CC1(C(=O)Nc2cccc3cccnc23)CCN1Cc1csc2ccccc12 (configuration not stated) | -35.6 | 50.6* | -2.9 | -0.4 | 1.2 | -6.5
CC(C)CCC(CCN1CCCC1)c1ccc2c(c1)OCO2 (configuration not stated) | -16.2 | 25.6 | -6.8 | -25.8 | 3.4 | 57.4*
CCC(C)(C)NC(=O)C(c1ccccc1Cl)N(Cc1cccnc1)C(=O)CCC(=O)Nc1cc(C)on1 (configuration not stated) | -4.5 | 25.4 | -8.5 | 12.5 | 0.4 | -14.7
CCCN(CCC)CCCNc1ccc(C(=O)Nc2cccc(OC)c2)cc1[N+](=O)[O-] | -15.3 | 5.9 | -6.8 | -23.7 | 1.1 | 39.9*
Cc1ccc(N2CCN(C(=S)Nc3ccccc3)CC2)cc1 | 4.2 | 2.9 | -6.5 | -3.0 | 22.2* | -0.8
CCc1nc2ccc(C(=O)Nc3ccc(NC(C)=O)cc3)cn2c1N(CCC(C)C)CCN(C)C | -0.8 | 9.5 | 0.3 | 2.6 | 1.8 | -6.9
Cc1nccn1CC(O)Cn1c2ccccc2c2ccccc21 (configuration not stated) | -9.6 | 22.9 | -5.2 | -20.6 | 1.0 | 36.1*
NCCCC[C@H]1CN=C(N)N1CCC12CC3CC(CC(C3)C1)C2 | -10.5 | -8.6 | -14.1 | -39.0 | 0.1 | 58.6*
CCNc1nc(CN2CCCCC2)nc2scc(-c3ccccc3)c12 | 7.5 | 9.1 | -11.1 | -30.2 | 1.5 | 64.6*
Cc1cc(N2CCCCCC2)nc2ccc(F)cc12 | -8.2 | 20.1 | 30.6* | -14.8 | 0.3 | 15.0
CCOC(=O)Cc1csc(NC(=O)c2ccncc2)n1 | 4.2 | 11.7 | -1.1 | -1.7 | 1.4 | 1.4
O=C(CSc1nc2[nH]ncc2c(=O)n1-c1ccccc1)NCCc1ccccc1 | 0.4 | 17.7 | -2.4 | 0.9 | 16.8* | 7.2
COc1ccc(Br)cc1C(=O)Nc1ccccc1N1CCN(C(=O)c2ccccc2)CC1 | 2.2 | -11.1 | 0.0 | 11.8 | -0.3 | -1.9
COc1ccc(N(C(=O)Cn2nnc(-c3ccccc3F)n2)C(C(=O)NCC2CCCO2)c2ccc(Cl)cc2)cc1 (configuration not stated) | -9.4 | 4.8 | -0.2 | 9.8 | 0.7 | -11.1
Cc1cc(C)cc(N(C(=O)c2cccs2)C2C=CS(=O)(=O)C2)c1 (configuration not stated) | 7.1 | 10.0 | -1.3 | 1.4 | 0.0 | 5.6
O=C(CCCCn1ccc(=O)[nH]c1=O)Nc1ccc(C(=O)O)c(O)c1 | -11.3 | 17.1 | -1.6 | 4.0 | 2.0 | -12.4
CC1CC(O)C2C3(C)CCCC2(COC3=O)C12CCC1(CCOC1=O)O2 (configuration not stated) | 11.3 | -11.2 | -1.0 | 4.5 | 0.1 | -3.7
CCOC(=O)C1=CCN(S(=O)(=O)c2cccc(Cl)c2)C1c1cccc(C)c1 (configuration not stated) | 14.2 | 14.1 | -8.3 | -3.4 | 0.9 | 6.5
